High-throughput results (PubChem BioAssay)
FXN GAA850 act = activators of GAA850 frataxin (FXN) promoter; HEK293 lucGAA850 FXN promoter luciferase reporter, 24 h; percent of 10 µM SAHA response; activation, % at 6 µM; 360,000 compounds, 0.56% hits;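 active means activation above the average of all compounds screened plus 3 SD, cutoff fixed separately per campaign, cut at about 7.5% in these data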;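 further: 0% = DMSO wells and 100% = 10 µM SAHA wells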
esBAF inh = inhibitors of esBAF chromatin remodeling in mouse ES cells; Bmi1-luciferase knock-in reporter, 24 h; 100% = twice the neutral-well signal; reporter increase, % at 12.5 µM; 350,000 compounds, 2% hits; AID 602393; in the data active means activation above about 40%; inconclusive means no clear call, values can overlap the other calls;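 further: 0% = median of the plate's neutral control wells and 100% = double that signal; a rise in the Bmi1 reporter signal indicates esBAF inhibition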
MITF act = MITF TRPM1 promoter activation in melanoma cells; AID 588334; SK-MEL-5 TRPM1-promoter luciferase, 24 h; % of positive control, neutral wells = 0; activation, % at 12.5 µM; 300,000 compounds, 0.75% hits;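 active means mean activation of at least 80% with every replicate also reaching 80%; inconclusive means mean reaches 80% but some replicate falls short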;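 further: 0% = neutral control wells and 100% = parthenolide positive control wells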
Wnt act = Wnt/beta-catenin pathway activation. Wnt/beta-catenin reporter cell assay, activator, plate reader. activation, % at 9.35 µM. 300,000 compounds, 1.2% hits. AID 743398; in the data active means activation above about 30%, passing the limit was not always enough; inconclusive means no clear call, values can overlap the other calls;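 further: 0% = neutral control wells and 100% = positive control wells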
AHR act = activators of human aryl hydrocarbon receptor | P35869 | AHR-responsive luciferase reporter cells, luminescence | activation, % at 5 µM | 320,000 compounds, 2.5% hits; in the data active means activation above about 47%;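 further: 0% = vehicle wells and 100% = reference agonist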
Target sequence (P35869 whole entry, looked up): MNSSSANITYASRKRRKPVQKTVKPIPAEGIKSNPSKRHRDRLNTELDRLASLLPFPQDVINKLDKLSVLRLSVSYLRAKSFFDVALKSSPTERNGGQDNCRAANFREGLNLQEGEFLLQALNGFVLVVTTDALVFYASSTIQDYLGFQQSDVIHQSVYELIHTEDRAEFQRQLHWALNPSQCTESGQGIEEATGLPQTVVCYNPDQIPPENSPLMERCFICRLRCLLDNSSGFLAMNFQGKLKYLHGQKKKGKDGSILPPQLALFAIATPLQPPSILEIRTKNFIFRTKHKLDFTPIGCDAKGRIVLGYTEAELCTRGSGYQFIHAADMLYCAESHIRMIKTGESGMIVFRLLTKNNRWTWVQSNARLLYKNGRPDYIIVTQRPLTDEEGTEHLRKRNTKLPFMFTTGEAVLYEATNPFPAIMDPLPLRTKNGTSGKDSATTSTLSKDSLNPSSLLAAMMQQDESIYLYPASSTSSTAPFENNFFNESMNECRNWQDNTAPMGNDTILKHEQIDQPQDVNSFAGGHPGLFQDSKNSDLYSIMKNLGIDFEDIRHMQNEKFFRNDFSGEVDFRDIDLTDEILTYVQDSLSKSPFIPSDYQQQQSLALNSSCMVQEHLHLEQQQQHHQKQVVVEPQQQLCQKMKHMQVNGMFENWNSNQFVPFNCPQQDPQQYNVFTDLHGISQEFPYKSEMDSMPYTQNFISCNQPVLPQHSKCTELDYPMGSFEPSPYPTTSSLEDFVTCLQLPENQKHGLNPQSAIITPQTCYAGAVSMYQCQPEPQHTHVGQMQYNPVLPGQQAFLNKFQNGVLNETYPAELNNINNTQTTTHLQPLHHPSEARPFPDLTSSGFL
* = called active by the depositor; ? = inconclusive; . = not tested or not shown. The list is not random: actives were taken first. Their share in the collection is about 4.2%.

SMILES	FXN GAA850 act	esBAF inh	MITF act	Wnt act	AHR act
COC(=O)c1sc(NC(=O)COc2ccccc2C)nc1C	3	.	44	1	14
COc1ccc(Nc2nc3nonc3nc2N2CCCCC2)cc1	-1	-8	11	-1	11
CCCN1C[C@@H](C)[C@@H](OC)CN(C)C(=O)c2cc(NC(=O)c3cnccn3)ccc2OC[C@@H]1C	.	-2	.	.	.
C[C@@H]1CN([C@H](C)CO)C(=O)Cc2cc(NC(=O)Nc3ccc(F)cc3)ccc2O[C@H]1CN(C)S(=O)(=O)c1cccs1	.	-3	.	.	.
COc1cc2c(cc1NC(=O)c1cccnc1)oc1ccccc12	0	72*	71	.	25
N#Cc1c(N)nc2c(c1-c1cccs1)CCCC2	2	-20	-12	-4	18
CO[C@H]1CN(C)C(=O)c2ccc(NS(=O)(=O)c3ccccc3Cl)cc2OC[C@@H](C)NC[C@@H]1C	.	0	.	.	.
Cc1ccccc1C(=O)NC(=S)Nc1ncccn1	4	47*	39	3	4
CCCCNC(=O)c1cc(-c2ccc(OC)c(OC)c2)on1	3	10	25	5	-2
C/C=C/c1ccc([C@H]2[C@@H](CO)N[C@@H]2CNC(=O)CC2CC2)cc1	.	3	.	.	.
O=C(Nc1ccc(Cl)c(Cl)c1)N1CC=CCC1	2	100*	76	.	37
c1ccc2nc(-c3nc4ccccc4[nH]3)ccc2c1	-3	-56	-18	.	8
O=C(/C=C/c1ccc(Cl)cc1)Nc1ccc(N2CCCCC2)cc1	-1	-6	-5	1	3
CCOCCCNC(=O)CCC(=O)NNc1nc2ccccc2c2nc(-c3ccccc3)nn12	-1	.	-12	2	29
CCCc1ccc(OCc2ccc(C(=O)N3CCN(c4ccccn4)CC3)o2)c(OC)c1	3	45*	16	.	21
COc1ccc(NC(=S)Nc2ccc3nc(C)c(C)nc3c2)cc1	-2	3	.	8	17
O=C(Cc1csc(NC(=O)Nc2ccc(Cl)cc2)n1)NCc1ccccn1	3	45*	58	3	7
O=C(Cc1ccccn1)NCC[C@@H]1CC[C@H](NS(=O)(=O)c2ccc(Cl)cc2)[C@@H](CO)O1	.	4	.	.	.
CO[C@H]1CN(C)C(=O)c2cc(NC(=O)C3CC3)ccc2OC[C@@H](C)N(C(=O)CN(C)C)C[C@@H]1C	.	-3	.	.	.
CCc1cnc(N2[C@H](C#N)[C@@H](c3ccc(-c4cccc(F)c4)cc3)[C@H]2CO)s1	.	-8	.	.	.
O=C(c1ccco1)N1CCn2c1nc1ccccc12	1	46*	.	.	4
CCCC(=O)Nc1ccc2c(c1)C(=O)N(C)C[C@H](OC)[C@@H](C)CN(C(=O)c1ccncc1)[C@@H](C)CO2	.	0	.	.	.
CCC(=O)Nc1sc2c(c1C(N)=O)CCN(Cc1ccccc1)C2	1	31	.	39*	8
COc1ccc(S(=O)(=O)Nc2ccc3c(c2)C(=O)N([C@@H](C)CO)C[C@H](C)[C@@H](CN(C)C(=O)Cc2ccccc2)OCCCC[C@@H](C)O3)cc1	.	1	.	.	.
Nc1ccc2c3c(cccc13)CC2	2	4	-8	-5	55*
SMILES	FXN GAA850 act	esBAF inh	MITF act	Wnt act	AHR act
CCOC(=O)c1nn(-c2ccc3c(c2)OCCO3)cc1O	3	1	82*	27	6
COc1ccc(-c2nc(-c3ccccc3OC)no2)cc1OC	2	55*	.	.	-6
CN(Cc1ccsc1)C(=O)CCc1nnc(CCCc2ccccc2)o1	7	?	76	33*	1
Cc1ccc(NCCC(=O)c2cccs2)cc1	7	64*	72	0	4
COc1ccc(-c2cn3ccccc3n2)cc1[N+](=O)[O-]	6	.	75	.	2
O=C(Nc1ccccc1)c1ccc(F)cc1F	3	37	63	10	-1
O=C(CSc1nnc(-c2ccncc2)n1Cc1ccco1)OC1CCCCC1	0	6	4	-3	1
C[C@@H]1CN([C@H](C)CO)C(=O)c2cc(NC(=O)Nc3ccc(F)cc3)ccc2O[C@@H](C)CCCCO[C@H]1CN(C)S(=O)(=O)c1cn(C)cn1	.	1	.	.	.
O=C(C1=C(c2ccccc2)C(=O)c2ccccc2C1=O)c1ccccc1	-14	.	-58	-9	.
Cc1cc(=O)c2c(C)nn(-c3ccccc3)c2[nH]1	2	.	0	.	0
Cc1nc2ccccc2nc(=O)c1NNc1ccccc1	2	.	102*	25	.
Cc1cccc(C)c1OCC(=O)Nc1ccc2c(c1)OCCO2	-2	43*	35	18	-5
CCOC(=O)c1[nH]c2ccccc2c1NC(=S)Nc1cccc(C)c1	3	25	.	5	72*
Cc1ccc(OCC(=O)NCc2ccccc2)c([N+](=O)[O-])n1	5	.	6	-1	1
O=C(Nc1ccc2c(c1)OCCO2)c1cccc(S(=O)(=O)N2CCOCC2)c1	0	?	55	45*	14
O=C(/C=C/c1ccco1)NC(=S)Nc1ccc(O)c(-c2nc3ccccc3s2)c1	3	.	-56	.	80*
C[C@@H]1CN([C@@H](C)CO)C(=O)c2cc(NC(=O)C3CC3)ccc2O[C@H]1CN(C)C(=O)NC1CCCCC1	.	-2	.	.	.
O=c1c2[nH]c3ccc(F)cc3c2nc2n1CCS2	2	.	-13	0	32
CC1CCN(C(=O)c2ccc(-c3ccccc3Cl)o2)CC1	7	?	110*	44*	18
Cc1cc(C(=O)CN2C(=O)c3ccccc3C2=O)c(C)n1Cc1cccs1	-6	-27	-7	-2	0
O=C(OCc1cc(=O)n2ccsc2n1)c1ccc(O)cc1O	1	54*	54	26	0
Cc1nc2cc3c(cc2c(C)c1C(=O)OC(C)C)OCO3	3	46*	47	16	64*
O=C(NCCC1=CCCCC1)c1ccc2c(=O)n3c(nc2c1)CCCCC3	3	43*	53	-2	5
C[C@@H]1CN([C@@H](C)CO)C(=O)c2cccc(NC(=O)Nc3ccc(F)cc3)c2O[C@H]1CN(C)CC1CC1	.	9	.	.	.
Cc1ccc(/C=C/C(=O)NCc2cccs2)cc1	7	46*	45	.	24
COc1ccc(Cl)cc1NC(=O)NCc1ccc2c(c1)OCO2	0	.	-6	1	76*
COCCn1c(C)cc(/C=C2/SC(=O)N(C(C)C(=O)OC)C2=O)c1C (configuration not stated)	2	66*	97*	-2	-1
